Measured values reported in PubChem BioAssay (NCATS).
A number with no mark means an inactive call. Calls come from the whole dose curve; as a rule, active = well fitted inhibition curve with a large enough effect; inconclusive = small, poorly fitted or top-dose-only effect; inactive = no such curve, though single readings can be large or run the other way. Results filed as inconclusive are left out.

experiment: qHTS assay for measurement of the activity of small molecule inhibitors on Zika virus induced Caspase-3 activity in human iPSC derived neural progenitor cells (hNPCs) (AID 1224857); settings: hNPCs ZIKV-induced caspase-3/7, Caspase-Glo luminescence, 6 h; series mostly up to 45.7 µM; activity change, negative = inhibition: at the top concentration; note: % of control where 0% means no effect; nearly all actives have a fitted effect of over 65% in size
How it was run: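 Percent inhibition of virus-induced caspase-3/7 luminescence (Caspase-Glo), scaled between uninfected cells and Zika-infected cells. hNPCs received compound 1 hr before ZIKV at 2 FFU/cell, with 6 hours infection at 37 C.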

With CSc1ccccc1N1CCN(CCCCCC(=O)NC2CCCc3ccccc32)CC1 (stereo not given) as the molecule, how does the “activity change, negative = inhibition” value read?
The value was 14.3%.

With Cc1cc(NC2CCCCC2)nc(-n2nc(C)cc2C)n1 as the molecule, how does the “activity change, negative = inhibition” value read?
Its value is -18.4%.

With CN1CCc2cc(NC(=O)Nc3cccnc3)ccc21 as the molecule, how does the “activity change, negative = inhibition” value read?
The value was -8.6%.

For Nc1ccn([C@@H]2O[C@H](CO)[C@@H](O)[C@@H]2O)c(=O)n1, which “activity change, negative = inhibition” value is on record?
Its value is 31.8%.

With CC(C)(C)c1nnc(NS(=O)(=O)c2ccc(N)cc2)s1 as the molecule, how does the “activity change, negative = inhibition” value read?
Its value is 2.36%.

With O=c1[nH]c2cc(C(F)(F)F)ccc2n1-c1cc(C(F)(F)F)ccc1O as the molecule, how does the “activity change, negative = inhibition” value read?
Its value is -21%.

For NC(=O)C1=CN(C2OC(COP(=O)(O)OP(=O)(O)OC[C@H]3O[C@@H](n4cnc5c(N)ncnc54)[C@H](OP(=O)(O)O)C3O)C(O)C2O)C=CC1 (stereo not given in full), which “activity change, negative = inhibition” value is on record?
The value was -2.35%.

Which “activity change, negative = inhibition” value does the source give for O=C1CN(/N=C/c2ccc(-c3ccc([N+](=O)[O-])cc3)o2)C(=O)N1 here?
The value was -12.2%.

Which “activity change, negative = inhibition” value does the source give for NS(=O)(=O)C#Cc1ccccc1 here?
Its value is -4.19%.

With Cn1c(=O)c(-c2c(Cl)cccc2Cl)cc2cnc(Nc3ccc(N4CCOCC4)cc3)nc21 as the molecule, how does the “activity change, negative = inhibition” value read?
Its value is -0.197%.

Which “activity change, negative = inhibition” value does the source give for Nc1nc(Cl)nc2c1ncn2[C@@H]1O[C@H](CO)C(O)[C@H]1O (stereo not given in full) here?
Its value is 22.2%.

For CC(=O)N[C@H](C(=O)O)C(C)(C)SN=O, which “activity change, negative = inhibition” value is on record?
The value was 4.73%.

For O=c1cc(-c2ccccc2)oc2c(O)c(O)ccc12, which “activity change, negative = inhibition” value is on record?
Its value is 18.8%.

Which “activity change, negative = inhibition” value does the source give for C[C@H](Cc1ccccc1)Nc1ncnc2c1ncn2[C@@H]1O[C@H](CO)C(O)[C@H]1O (stereo not given in full) here?
The value was 1.31%.

With NC(N)=NC(=O)c1nc(Cl)c(N2CCCCCC2)nc1N as the molecule, how does the “activity change, negative = inhibition” value read?
The value was 2.37%.

Which “activity change, negative = inhibition” value does the source give for Nc1ncnc2c1ncn2[C@@H]1O[C@H](CO)C(O)[C@H]1O (stereo not given in full) here?
Its value is 4.82%.

Which “activity change, negative = inhibition” value does the source give for OCC1O[C@H]([S-])C(O)[C@@H](O)[C@@H]1O.[Au+] (stereo not given in full) here?
The value was 4.18%.

For O=[N+]([O-])c1ccc(CSc2ncnc3c2ncn3[C@@H]2O[C@H](CO)C(O)[C@H]2O)cc1 (stereo not given in full), which “activity change, negative = inhibition” value is on record?
The value was 9.65%.

With Cc1cc(NC(=O)Nc2ccc3c(ccn3C)c2)sn1 as the molecule, how does the “activity change, negative = inhibition” value read?
The value was -7.27%.

For O=C(CCSCc1ccco1)NNC(=O)N1Cc2ccccc2Oc2ccc(Cl)cc21, which “activity change, negative = inhibition” value is on record?
Its value is -24.9%.

experiment: qHTS assay for measurement of the activity of small molecule inhibitors on Zika virus induced Caspase-3 activity in human astrocytoma cells (AID 1224859); settings: SNB-19 ZIKV-induced caspase-3/7, luminescence, 6 h; series mostly up to 45.7 µM; activity change, negative = inhibition: at the top concentration;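 note: plate controls were ZIKV-infected untreated cells for no effect and uninfected cells for full effect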
How it was run: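 Luminescent caspase-3/7 read-out (30 min reagent, room temperature) in human SNB-19 cells infected 6 h with ZIKV (2 FFU/cell) after 1 h compound pre-incubation; Data were normalised to uninfected and infected wells.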

For O=C(O)c1cc(=O)c2ccccc2[nH]1, which “activity change, negative = inhibition” value is on record?
The value was 3.7%.

For NCCCS(=O)(=O)O, which “activity change, negative = inhibition” value is on record?
The value was -9.52%.

For OC[C@H]1O[C@@H](n2cnc3c(NC4CCCCC4)ncnc32)[C@H](O)[C@@H]1O, which “activity change, negative = inhibition” value is on record?
The value was -18.6%.

Which “activity change, negative = inhibition” value does the source give for N[C@@H](CC(=O)O)C(=O)O here?
Its value is 0.368%.

With Fc1cccc(/C=N/N=C/c2cccc(F)c2)c1 as the molecule, how does the “activity change, negative = inhibition” value read?
The value was 5.1%.

Which “activity change, negative = inhibition” value does the source give for CN1CCc2ccccc2Cc2[nH]c3ccccc3c2CC1 here?
The value was -19.5%.

With Cn1c(=O)c2[nH]c(-c3ccccc3)nc2n(C)c1=O as the molecule, how does the “activity change, negative = inhibition” value read?
The value was 0.0195%.

With CSc1ccccc1N1CCN(CCCCCC(=O)NC2CCCc3ccccc32)CC1 (stereo not given) as the molecule, how does the “activity change, negative = inhibition” value read?
Its value is 7.08%.

For Cc1cc(NC2CCCCC2)nc(-n2nc(C)cc2C)n1, which “activity change, negative = inhibition” value is on record?
The value was 16.1%.

With CN1CCc2cc(NC(=O)Nc3cccnc3)ccc21 as the molecule, how does the “activity change, negative = inhibition” value read?
Its value is -22%.

With O=c1[nH]c2cc(C(F)(F)F)ccc2n1-c1cc(C(F)(F)F)ccc1O as the molecule, how does the “activity change, negative = inhibition” value read?
The value was 13.4%.

Which “activity change, negative = inhibition” value does the source give for NS(=O)(=O)C#Cc1ccccc1 here?
The value was 6.65%.

With CC(=O)N[C@H](C(=O)O)C(C)(C)SN=O as the molecule, how does the “activity change, negative = inhibition” value read?
The value was 6.93%.

Which “activity change, negative = inhibition” value does the source give for NC(N)=NC(=O)c1nc(Cl)c(N2CCCCCC2)nc1N here?
The value was 5.64%.

For Cc1cc(NC(=O)Nc2ccc3c(ccn3C)c2)sn1, which “activity change, negative = inhibition” value is on record?
The value was 3.08%.
